Test results published in PubChem BioAssay (NCI).
Compounds without any hit were thinned out: in the full panel of roughly 83,000, 20% have a hit.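 Step 1: grow cells in 96-well plates. Step 2: add test compound at a single concentration. Step 3: incubate 48 h. Step 4: record percent growth.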 Unmarked numbers belong to inactive results. The source made the active and inactive calls.

tested on: HS 578T breast; assay: NCI-60 one-dose screen, 48 h (100 = growth as untreated, 0 = no growth, -100 = all killed); conditions: 10 µM unless noted
Protocol: Growth inhibition of the HS 578T human tumor cell line is measured as a screen for anti-cancer activity. Cells are grown in 96 well plates and exposed to the test compound for 48 hours. Compounds are tested at a single concentration, which is 10^-5 M for most compounds. The reported endpoint is percent growth (GI% or GIPRCNT), where numbers from 0 - 100% represent growth inhibition, and numbers from -100% - 0 represent cell death. For example, a value of 40 represents 60% growth inhibition. A value of 0 means no net growth occurred over the course of the experiment. A value of -40 indicates 40% of cells at the beginning of the experiment died by the end of the experiment. A value of -100 means all cells are dead at the end of the experiment.
NCI-60 Human Tumor Cell Lines Screen was performed using the standard one-dose NCI protocol, which is described in more detail at https://dtp.cancer.gov/discovery_development/nci-60/default.htm.
Compounds with GIPRCNT values below 10 were considered active. Activity score was based on GIPRCNT using the following formula: […]
Score is 0 for GIPRCNT values of 100 or above, 50 for GIPRCNT values of 0, and 100 for GIPRCNT values of -100.

SMILES | growth
O=C(Nc1cccc(-n2cnc3cc(-c4ccc(O)cc4)ccc32)c1)C1CC1 | 9.4% (active)
Cc1cccc(-c2nc(Nc3ccc(C)c(S(N)(=O)=O)c3)c3ccccc3n2)c1 | 53.4%
N/C(=N\c1nc2ccccc2s1)NC(=O)Nc1ccc(Cl)cc1Cl | -26.7% (active)
C/C(=N\N=C1/C(=O)Nc2ccccc21)c1ccc2c(c1)Nc1ccccc1S2 | 72.1%
Cc1cc(=O)oc2cc(OCCCOc3ccc(/C=C/C(=O)Nc4ccccc4N)cc3)ccc12 | 48.3%
C=CC[N+](C)(C)CCn1c2ccccc2c2nc3cc(C)c(C)cc3nc21 | 56.2%
N/C(=N\c1nc2ccccc2s1)NC(=O)Nc1c(Cl)cccc1Cl | 34.4%
CC1CN(c2oc(-c3ccc([N+](=O)[O-])cc3)nc2C#N)CC(C)O1 (stereo not given) | 94.4%
C#CCOc1cc(N(CC)CC)ccc1C(C(=O)NC(C)(C)C)N(C(=O)C1CCc2cc(F)ccc2O1)c1ccc(F)cc1 (stereo not given) | 64.4%
Cn1cc(NC(=O)c2cc(NC(=O)c3ccc(/C=C/c4ccccc4)cc3)cn2C)cc1C(=O)NCCCN1CCOCC1 | 64.6%
COc1cc(NC(=O)c2cccc(C3CCc4c(cc(OC)c(OC)c4OC)O3)c2)cc(OC)c1OC (stereo not given) | -8.84% (active)
O=c1oc2ccccc2cc1-c1csc(N=Nc2c(O)[nH]c3ccc(Cl)cc23)n1 | 99.2%
O=c1oc2ccccc2cc1-c1csc(N2N=C(c3ccccc3)CC2c2ccc(N3CCOCC3)cc2)n1 (stereo not given) | 105%
CCOC(=O)/C=C/c1cccc2c1C(=O)NC(C)(c1cc3cc(Br)ccc3oc1=O)N2 (stereo not given) | 63.2%
CN(C)c1ccnc(NCCCSC(c2ccccc2)(c2ccccc2)c2ccccc2)c1 | 59.9%
CCCSc1nc(Nc2ccc(S(N)(=O)=O)cc2)c(C#N)c(-c2cc(OC)c(OC)c(OC)c2)n1 | 30.7%
O=C(Nc1ccccc1)N1CCN(c2cc(-c3cn(-c4ccccc4)nc3-c3cccc(O)c3)ccn2)CC1 | 83.1%
CCC(C)(C)c1ccc(OCCCCN2CCN(c3ccncc3)CC2)cc1 | 20.2%
Cc1ccccc1[C@H]1C(C(=O)c2ccc(Cl)cc2)C2(N[C@@H]1c1ccccc1)C(=O)Nc1ccc(Br)cc12 (stereo not given in full) | 10.7%
CCOC(=O)C1=C(N)N(c2ccccc2)C2=C(C(=O)CC(C)(C)C2)C1c1ccc([N+](=O)[O-])cc1 (stereo not given) | 100%

SMILES | growth
CCCCNC(=S)Nc1ccc(OCc2nc3ccccc3[nH]2)cc1 | 92.3%
O=c1cc(-c2ccccc2)oc2cc(OCCCC[P+](c3ccccc3)(c3ccccc3)c3ccccc3)cc(O)c12 | -35.2% (active)
CCS(=O)(=O)N1CCCC(C(=O)Nc2nc3ccc(NC(=O)c4ccc(F)c(OC)c4F)cc3s2)C1 (stereo not given) | 47.6%
O=C(N=Nc1c(O)[nH]c2ccc(Cl)cc12)c1ccc2nc(-c3ccccc3)[nH]c2c1 | 52.3%
O=C(NNc1nc2cc(F)ccc2n2c(CN3CCCCC3)ccc12)c1cnccn1 | 23.7%
COc1ccc(C(=O)Nc2n[nH]c(Nc3ccccc3)c2C#N)cc1 | 114%
Cc1nc(Nc2ccccn2)sc1C(=O)CC(SCC(=O)Nc1ccc(Cl)cc1)c1ccccc1F (stereo not given) | 4.29% (active)
CN(C)CCn1c2ccccc2c2nc3cc(C(F)(F)F)ccc3nc21 | 65.8%
COc1cccc(/C=C/c2nc3ccccc3c(=O)n2CC(=O)Nc2ccc(Cl)cc2)c1 | 32.8%
CC12CC[C@@H]3[C@]4(C)COC(c5c(F)cccc5F)O[C@@H]4CC[C@@]3(C)[C@@H]1CC(C1=CCOC1=O)O2 (stereo not given in full) | 81.2%
C=C1CCC2C3(C)COC(c4cccc(F)c4)OC3CCC2(C)C1C/C=C1/C(=O)OCC1O (stereo not given) | 15.9%
O=c1[nH]c2ccccc2cc1CSc1nccc(-c2ccc3ccccc3c2)n1 | 71%
COc1ccc(/C=C/c2nc3ccccc3n3c(-c4ccc(Cl)cc4)nnc23)cc1 | 96.2%
CN(C)c1nc(NCCNS(=O)(=O)c2ccc(C(=O)/C=C/c3ccc(C(F)(F)F)cc3)cc2)nc(Nc2ccc(F)cc2)n1 | 52.1%
Cc1cccc(-c2nc(Nc3cccc(S(N)(=O)=O)c3)c3ccccc3n2)c1 | 76.5%
CN(C)c1nc(NCCNS(=O)(=O)c2ccc(C3=Nc4c(N)nc(N)nc4NC(c4ccc(F)cc4)C3)cc2)nc(Nc2ccc(F)cc2)n1 (stereo not given) | 51.8%
COc1ccc(-c2nc(SC(C)C)nc(NCCc3c[nH]c4ccccc34)c2C#N)cc1 | 36.3%
C=C1CC[C@@H]2[C@]3(C)COC(c4cn[nH]c4-c4cccc(Cl)c4)O[C@@H]3CC[C@@]2(C)[C@@H]1C/C=C1/C(=O)OCC1O (stereo not given in full) | 26.8%
Cc1ccc(-c2nc(C#N)c(S(=O)(=O)N3CCN(S(=O)(=O)c4ccccc4)CC3)o2)cc1 | 65.5%
Cc1ccc(/C=C/c2n(Cc3ccc4ccccc4c3)c3ccccc3[n+]2Cc2ccc3ccccc3c2)cc1 | -46.2% (active)
